Data reported in PubChem BioAssay (NCATS).
Results filed as inconclusive are left out. The source made the active and inactive calls. Unless noted, the call rests on the fitted dose curve; in most records, active means well fitted curve in the direction sought with a large enough effect; inconclusive means small, poorly fitted or top-dose-only effect, or another doubt; inactive means no such curve, though single readings can be large; an effect the other way counts as inactive or inconclusive.

Key:
[1] = target: Cytochrome P450 2D6 (Homo sapiens) (UniProt P10635); assay: Cytochrome P450 family 2 subfamily D member 6 (CYP2D6) small molecule antagonists: luciferase biochemical (cell-free) qHTS assay (AID 1645840; active means well fitted curve in the direction sought with a large enough effect in the repeat runs; an effect the other way counts as inactive or inconclusive; further: nearly all actives have a fitted effect of over 55% in size; further: potency means the concentration at half of the fitted maximal effect)
Cytochrome P450 2D6 (Homo sapiens), sequence (P10635 whole entry, looked up): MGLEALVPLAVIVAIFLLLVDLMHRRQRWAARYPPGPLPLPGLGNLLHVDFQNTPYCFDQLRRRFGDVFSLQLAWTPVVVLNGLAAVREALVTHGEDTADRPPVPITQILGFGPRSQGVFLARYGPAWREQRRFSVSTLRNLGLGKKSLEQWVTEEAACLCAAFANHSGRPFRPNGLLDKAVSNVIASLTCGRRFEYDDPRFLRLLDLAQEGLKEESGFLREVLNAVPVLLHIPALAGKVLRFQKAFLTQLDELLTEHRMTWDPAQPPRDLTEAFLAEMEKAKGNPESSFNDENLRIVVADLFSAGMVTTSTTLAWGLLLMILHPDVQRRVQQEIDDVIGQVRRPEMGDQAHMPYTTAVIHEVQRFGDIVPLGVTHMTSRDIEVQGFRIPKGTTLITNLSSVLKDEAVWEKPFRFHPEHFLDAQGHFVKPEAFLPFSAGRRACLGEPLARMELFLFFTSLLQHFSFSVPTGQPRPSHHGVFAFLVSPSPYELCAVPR
Method in brief: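 P450-Glo luminescent screen: recombinant CYP2D6 enzyme–proluciferin substrate mix preincubated with compound 10 min at room temperature, then NADPH regeneration added for 1 h at room temperature. Detection reagent added for 20 min; luciferin light read as relative luminescence units.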

[2] = target: Cytochrome P450 2C9 (Homo sapiens) (UniProt P11712); assay: Cytochrome P450 family 2 subfamily C member 9 (CYP2C9) small molecule antagonists: luciferase biochemical (cell-free) qHTS assay (AID 1645842; active means well fitted curve in the direction sought with a large enough effect in the repeat runs; an effect the other way counts as inactive or inconclusive; further: nearly all actives have a fitted effect of over 55% in size; further: potency means the concentration at half of the fitted maximal effect)
Cytochrome P450 2C9 (Homo sapiens), sequence (P11712 whole entry, looked up): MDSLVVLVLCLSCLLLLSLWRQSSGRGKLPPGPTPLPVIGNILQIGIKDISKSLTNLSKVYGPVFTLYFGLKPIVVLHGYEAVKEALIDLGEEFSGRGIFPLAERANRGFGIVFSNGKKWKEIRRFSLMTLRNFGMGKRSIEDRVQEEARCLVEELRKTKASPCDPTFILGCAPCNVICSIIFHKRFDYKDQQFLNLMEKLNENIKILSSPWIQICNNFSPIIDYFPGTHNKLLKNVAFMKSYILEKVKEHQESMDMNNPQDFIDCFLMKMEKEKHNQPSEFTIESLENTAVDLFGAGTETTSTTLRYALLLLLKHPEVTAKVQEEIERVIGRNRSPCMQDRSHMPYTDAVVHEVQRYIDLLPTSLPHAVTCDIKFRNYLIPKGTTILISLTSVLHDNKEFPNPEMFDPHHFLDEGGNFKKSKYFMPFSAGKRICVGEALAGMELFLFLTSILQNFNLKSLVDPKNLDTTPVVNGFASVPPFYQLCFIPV
Method in brief: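 Luminescence, after 20 min with luciferin detection reagent, reflected CYP2C9 turnover during a 1 h NADPH-driven reaction at 37C. Enzyme-substrate mix contained 0.4% bovine serum albumin and was preincubated with compound 10 min at room temperature.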

[3] = Viability counterscreen for antagonist of constitutive androstane receptor (CAR) against the NCATS DSHEA and TCM libraries (AID 1794837);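 further: compound exposure lasted 24 h before viability reading; 0% is about no effect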
Method in brief: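 HepG2-CYP2B6-hCAR cells (2,500/well) were allowed to attach for 5 h, then exposed to compounds with 48 uM CITCO for 24 h at 37C. Viability was read by CellTiter-Fluor fluorescence after 1 h.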

[4] = Viability counterscreen for agonist of constitutive androstane receptor (CAR) against the NCATS DSHEA and TCM libraries (AID 1794838); further: 0% is about no effect
Method in brief: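 HepG2-CYP2B6-hCAR cells (2,500/well) attached 5 h, then got compounds plus 0.75 uM PK11195 final. After 24 h at 37C, viability read by CellTiter-Fluor fluorescence (Ex/Em 405/540 nm).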

[5] = target: Nuclear receptor subfamily 1 group I member 3 (Homo sapiens) (UniProt Q14994); assay: Primary qHTS for agonist of constitutive androstane receptor (CAR) against the NCATS DSHEA and TCM libraries (AID 1794839);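 further: HepG2 cells expressing human CAR with a CYP2B6 reporter plus PK11195 antagonist; 0% is about no effect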
Nuclear receptor subfamily 1 group I member 3 (Homo sapiens), sequence (Q14994 whole entry, looked up): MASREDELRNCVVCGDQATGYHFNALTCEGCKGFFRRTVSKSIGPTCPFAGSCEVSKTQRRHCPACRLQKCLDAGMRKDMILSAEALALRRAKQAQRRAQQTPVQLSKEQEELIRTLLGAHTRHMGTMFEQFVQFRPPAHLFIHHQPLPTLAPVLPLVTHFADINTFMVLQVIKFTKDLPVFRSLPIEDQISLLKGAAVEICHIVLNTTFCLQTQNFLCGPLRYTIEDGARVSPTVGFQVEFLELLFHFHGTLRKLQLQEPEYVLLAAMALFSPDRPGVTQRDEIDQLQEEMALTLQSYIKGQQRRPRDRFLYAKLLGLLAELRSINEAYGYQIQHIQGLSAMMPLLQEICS
Method in brief: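 HepG2-CYP2B6-hCAR cells (2,500/well) were attached for 5 h, then treated for 24 h at 37 °C with compounds plus 0.75 µM PK11195. Luciferase luminescence (ONE-Glo) was read, with CellTiter-Fluor viability (Ex/Em 405/540 nm).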

[6] = HepG2 viability counterscreen (readout 2: ATP content) against the NCATS DSHEA and TCM libraries (AID 1794840);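 further: HepG2 cells exposed to substances for about 24 h; 0% is about no effect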
Method in brief: (§1)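 HepG2 cells (1,000 cells/well) attached ~4 h, then treated ~24 h at 37C with substances. Protease activity read by GF-AFC (25 uM final, 30 min, Ex/Em 380/510 nm); ATP content then by CellTiter-Glo luminescence.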

[7] = HepG2 viability counterscreen (readout 1: protease activity) against the NCATS DSHEA and TCM libraries (AID 1794841);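 further: cells exposed to compounds for about 24 h before the protease read; 0% is about no effect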
Method in brief: as §1

[8] = target: Cytochrome P450 3A4 (Homo sapiens) (UniProt P08684); assay: qHTS for inhibitors of CYP3A4 against the NCATS DSHEA and TCM libraries (AID 1919971);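 further: on the % scale 0 is the no-effect control and ±100 the full control effect; inhibition lowers luminescence from luciferin made by CYP3A4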
Cytochrome P450 3A4 (Homo sapiens), sequence (P08684 whole entry, looked up): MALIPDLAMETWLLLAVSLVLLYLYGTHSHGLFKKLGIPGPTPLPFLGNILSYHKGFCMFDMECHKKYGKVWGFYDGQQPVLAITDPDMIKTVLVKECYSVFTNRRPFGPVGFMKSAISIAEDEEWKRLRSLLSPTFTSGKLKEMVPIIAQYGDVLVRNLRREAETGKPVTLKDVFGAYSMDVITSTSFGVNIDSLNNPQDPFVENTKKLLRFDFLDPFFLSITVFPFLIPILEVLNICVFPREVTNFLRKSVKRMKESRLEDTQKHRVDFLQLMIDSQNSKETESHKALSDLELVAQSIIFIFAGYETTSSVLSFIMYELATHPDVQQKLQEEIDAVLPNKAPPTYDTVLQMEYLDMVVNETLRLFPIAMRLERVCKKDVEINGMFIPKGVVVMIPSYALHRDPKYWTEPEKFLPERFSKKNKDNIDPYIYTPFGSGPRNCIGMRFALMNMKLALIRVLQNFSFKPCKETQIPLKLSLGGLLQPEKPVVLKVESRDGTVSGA
Method in brief: (§2)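 Light output from converted D-luciferin reports remaining CYP activity. Compounds preincubate with enzyme and substrate for 15 min; NADPH regeneration (1x final) runs the reaction for 30-45 min.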

[9] = target: Cytochrome P450 2D6 (Homo sapiens) (UniProt P10635); assay: qHTS for inhibitors of CYP2D6 against the NCATS DSHEA and TCM libraries (AID 1919972); further: on the % scale 0 is the no-effect control and ±100 the full control effect
Method in brief: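 Steps: enzyme plus luciferin substrate dispensed; test substances pinned; 15 min RT; 1x NADPH regenerating solution added, 30–45 min RT protected from light; detection reagent, 30 min RT; luminescence measured. Minus-enzyme wells as background.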

[10] = target: Cytochrome P450 2C9 (Homo sapiens) (UniProt P11712); assay: qHTS for inhibitors of CYP2C9 against the NCATS DSHEA and TCM libraries (AID 1919973);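 further: luminogenic pro-luciferin CYP2C9 substrate turned into luciferin with NADPH regeneration; series mostly up to about 34 µM; on the % scale 0 is the no-effect control and ±100 the full control effect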
Method in brief: as §2

[11] = target: Cytochrome P450 2C19 (Homo sapiens) (UniProt P33261); assay: qHTS for inhibitors of CYP2C19 against the NCATS DSHEA and TCM libraries (AID 1919974);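 further: luminescence from luciferin released by CYP2C19 oxidation of a pro-luciferin substrate; on the % scale 0 is the no-effect control and ±100 the full control effect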
Method in brief: as §2

[12] = KB-3-1 P-gp reporter qHTS against the NCATS DSHEA and TCM libraries (AID 1919975); further: 0% is about no effect
Method in brief: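 Parental KB-3-1 human cervical adenocarcinoma cells (500 cells/well, DMEM + 10% FBS) were treated with substances for ~72 h at 37C; viability was read by CellTiter-Glo luminescence.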

[13] = target: Cytochrome P450 1A2 (Homo sapiens) (UniProt P05177); assay: qHTS for inhibitors of CYPIA2 against the NCATS DSHEA and TCM libraries (AID 1919976);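 further: light from luciferin formed by CYP1A2 from a pro-luciferin substrate; series mostly up to about 37 µM; on the % scale 0 is the no-effect control and ±100 the full control effect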
Method in brief: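 In this quantitative HTS, inhibition of recombinant human CYP1A2 was measured as loss of luciferin-derived luminescence. Turnover ran 30-45 min at RT after NADPH regeneration solution was added.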

[14] = qHTS Counterscreen for compound interference against the NCATS DSHEA and TCM libraries (AID 1919978); conditions: firefly luciferase detection reagent interference, luminescence; further: % of control where 0% means no effect
Method in brief: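 D-luciferin (1 uM final) or 100 mM potassium phosphate buffer alone was preincubated 15 min at RT with compounds (19.5 nM to 39.8 uM final). Luciferin detection reagent was then added and luminescence read after 30 min at RT.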

[15] = Dual reporter qHTS for agonist of Pregnane X Receptor (hPXR) against the NCATS DSHEA and TCM libraries: Fluorescence readout (AID 1920058); further: 0% is about no effect
Method in brief: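 Measures viability of the PXR reporter HepG2 line by protease-substrate fluorescence (405/540 nm), taken 1 h after CellTiter-Fluor addition. Substances are tested as concentration series over a ~24 h exposure, with rifampicin as agonist control.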

[16] = target: Nuclear receptor subfamily 1 group I member 2 (Homo sapiens) (UniProt O75469); assay: Dual reporter qHTS for agonist of Pregnane X Receptor (hPXR) against the NCATS DSHEA and TCM libraries: Luminescence readout (AID 1920059); further: 0% is about no effect
Nuclear receptor subfamily 1 group I member 2 (Homo sapiens), sequence (O75469 whole entry, looked up): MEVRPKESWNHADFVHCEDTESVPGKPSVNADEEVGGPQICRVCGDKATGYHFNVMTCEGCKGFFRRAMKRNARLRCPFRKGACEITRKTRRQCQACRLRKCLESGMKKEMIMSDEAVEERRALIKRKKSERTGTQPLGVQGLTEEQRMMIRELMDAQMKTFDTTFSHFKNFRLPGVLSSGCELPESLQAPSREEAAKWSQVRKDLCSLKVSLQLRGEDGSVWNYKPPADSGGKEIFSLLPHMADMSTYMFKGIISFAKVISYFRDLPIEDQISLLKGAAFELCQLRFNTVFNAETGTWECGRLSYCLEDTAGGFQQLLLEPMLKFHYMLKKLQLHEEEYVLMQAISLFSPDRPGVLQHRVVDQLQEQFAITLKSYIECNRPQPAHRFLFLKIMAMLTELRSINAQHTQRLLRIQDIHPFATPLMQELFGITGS
Method in brief: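 hPXR-LucHepG2 cells in phenol red-free DMEM with 5% charcoal-stripped FBS, 2000 cells/well, attached 5 h, then exposed 24 h at 37C to compounds; rifampicin as positive agonist control (2.8 nM–92 uM). Luciferase luminescence read.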

[17] = target: Nuclear receptor subfamily 1 group I member 2 (Homo sapiens) (UniProt O75469); assay: Dual reporter qHTS for antagonist of Pregnane X Receptor (hPXR) against the NCATS DSHEA and TCM libraries: Luminescence Readout (AID 1920060);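 further: HepG2 cells carrying hPXR luciferase reporter stimulated with rifampicin at 2 µM; 0% is about no effect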
Method in brief: (§3)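 Antagonist mode: rifampicin 2 uM final co-added with compounds to hPXR-LucHepG2 cells for 24 h at 37C. Viability by CellTiter-Fluor, Ex/Em 405/540 nm, 1 h; reporter by ONE-Glo luminescence.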

[18] = Dual reporter qHTS for antagonist of Pregnane X Receptor (hPXR) against the NCATS DSHEA and TCM libraries: Fluorescence Readout (AID 1920061); further: 0% is about no effect
Method in brief: as §3

[19] = target: Glutathione peroxidase 1 (Homo sapiens) (UniProt P07203); assay: Primary qHTS Assay for Inhibitors of Recombinant Selenoprotein Glutathione Peroxidase 1 (GPX1) (AID 1845191); further: nearly all actives have a fitted effect of over 65% in size
Glutathione peroxidase 1 (Homo sapiens), sequence (P07203 whole entry, looked up): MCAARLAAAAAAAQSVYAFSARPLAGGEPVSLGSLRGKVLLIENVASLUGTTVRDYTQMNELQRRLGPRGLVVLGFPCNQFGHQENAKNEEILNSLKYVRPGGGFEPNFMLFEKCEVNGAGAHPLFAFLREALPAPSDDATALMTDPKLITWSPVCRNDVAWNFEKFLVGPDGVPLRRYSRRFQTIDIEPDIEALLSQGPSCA
Method in brief: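 Recombinant GPX1 (10 nM final) was preincubated with compound for 30 min at room temperature, then reacted with 1 mM GSH, 0.5 mM CHP, 0.5 mM NADPH and 100 nM glutathione reductase; NADPH fluorescence (340/450 nm) was read at 0 and 15 min.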

[20] = target: Phospholipid hydroperoxide glutathione peroxidase GPX4 (Homo sapiens) (UniProt P36969); assay: Primary qHTS Assay for Inhibitors of Recombinant Selenoprotein Glutathione Peroxidase 4 (GPX4) (AID 1845192); further: nearly all actives have a fitted effect of over 65% in size
Phospholipid hydroperoxide glutathione peroxidase GPX4 (Homo sapiens), sequence (P36969 whole entry, looked up): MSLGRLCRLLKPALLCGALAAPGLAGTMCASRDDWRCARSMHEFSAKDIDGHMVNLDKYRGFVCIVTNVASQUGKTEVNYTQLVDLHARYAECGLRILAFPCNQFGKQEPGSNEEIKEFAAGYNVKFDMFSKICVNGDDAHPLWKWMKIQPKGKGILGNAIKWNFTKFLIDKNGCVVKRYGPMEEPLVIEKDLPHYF
Method in brief: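 GR-coupled readout: 100 nM GR, 1 mM GSH, 0.5 mM NADPH; NADPH fluorescence (ex 340/em 450 nm) read at t=0 and after 15 min RT. GPX4 200 nM, preincubated 30 min with compound; substrate 0.5 mM CHP.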

[21] = qHTS drug screen for cell cycle checkpoint inhibitors in PARPi-resistant BRCA-mutant ovarian cancer cell lines. (AID 1963452; calls by dose curve); conditions: PEO1/OlaR viability, CellTiter-Glo luminescence, 96 h, stronger effect = lower value
Method in brief: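 PEO1, PEO4 and PEO1/OlaR ovarian cancer cells, 600 per well, exposed 96 h at 37C to a dilution series. Viability read by CellTiter-Glo luminescence, normalized to DMSO and empty wells; activity summarized as Z-AUC.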

[22] = target: Rap guanine nucleotide exchange factor 3 (Homo sapiens) (UniProt O95398); assay: Confirmatory qHTS for antagonist of cAMP-regulated guanine nucleotide exchange factor 3 (EPAC1) (AID 1645880); further: potency means the concentration at half of the fitted maximal effect; nearly all actives have a fitted effect of over 55% in size
Rap guanine nucleotide exchange factor 3 (Homo sapiens), sequence (O95398 whole entry, looked up): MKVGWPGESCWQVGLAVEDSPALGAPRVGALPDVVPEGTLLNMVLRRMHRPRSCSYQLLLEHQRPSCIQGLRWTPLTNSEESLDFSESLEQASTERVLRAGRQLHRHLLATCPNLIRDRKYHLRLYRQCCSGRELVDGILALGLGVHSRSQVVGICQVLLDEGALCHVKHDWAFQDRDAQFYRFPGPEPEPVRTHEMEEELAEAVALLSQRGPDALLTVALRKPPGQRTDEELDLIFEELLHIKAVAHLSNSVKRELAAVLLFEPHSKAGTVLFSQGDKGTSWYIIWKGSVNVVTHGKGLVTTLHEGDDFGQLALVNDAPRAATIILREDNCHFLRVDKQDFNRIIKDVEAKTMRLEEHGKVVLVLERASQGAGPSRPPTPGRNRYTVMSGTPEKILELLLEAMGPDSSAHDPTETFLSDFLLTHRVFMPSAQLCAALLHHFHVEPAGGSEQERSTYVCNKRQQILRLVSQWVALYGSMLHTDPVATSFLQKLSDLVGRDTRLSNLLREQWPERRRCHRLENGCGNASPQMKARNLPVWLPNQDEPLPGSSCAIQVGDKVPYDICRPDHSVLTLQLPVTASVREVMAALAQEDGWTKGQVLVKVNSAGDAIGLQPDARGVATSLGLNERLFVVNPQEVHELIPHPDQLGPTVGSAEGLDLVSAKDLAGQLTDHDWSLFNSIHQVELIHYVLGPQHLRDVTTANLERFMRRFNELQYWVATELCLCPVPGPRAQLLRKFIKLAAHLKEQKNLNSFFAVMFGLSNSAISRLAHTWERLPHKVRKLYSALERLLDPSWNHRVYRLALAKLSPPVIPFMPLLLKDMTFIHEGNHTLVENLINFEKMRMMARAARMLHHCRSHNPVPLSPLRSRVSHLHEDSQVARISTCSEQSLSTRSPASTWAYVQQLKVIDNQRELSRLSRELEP
Method in brief: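 Nucleotide exchange uses 100 nM EPAC1, 250 nM RAP1B-BODIPY-GDP and 50 uM GDP, with compounds in a concentration-titration series. After 5 min at room temperature, fluorescence (480 nm ex/540 nm em) is read every 5 min for 30 min. Data are normalized to control ATA and DMSO.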

[23] = target: Rap guanine nucleotide exchange factor 3 (Homo sapiens) (UniProt O95398); assay: Confirmatory qHTS for agonist of cAMP-regulated guanine nucleotide exchange factor 3 (EPAC1) (AID 1645881);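 further: EPAC1 catalysed release of BODIPY-GDP from Rap1B seen as fluorescence loss; 100% = effect of cAMP agonist control; nearly all actives have a fitted effect of over 75% in size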
[24] = target: Rap guanine nucleotide exchange factor 4 (Homo sapiens) (UniProt Q8WZA2); assay: Confirmatory qHTS for antagonist of cAMP-regulated guanine nucleotide exchange factor 4 (EPAC2) (AID 1645885); further: nearly all actives have a fitted effect of over 25% in size
Rap guanine nucleotide exchange factor 4 (Homo sapiens), sequence (Q8WZA2 whole entry, looked up): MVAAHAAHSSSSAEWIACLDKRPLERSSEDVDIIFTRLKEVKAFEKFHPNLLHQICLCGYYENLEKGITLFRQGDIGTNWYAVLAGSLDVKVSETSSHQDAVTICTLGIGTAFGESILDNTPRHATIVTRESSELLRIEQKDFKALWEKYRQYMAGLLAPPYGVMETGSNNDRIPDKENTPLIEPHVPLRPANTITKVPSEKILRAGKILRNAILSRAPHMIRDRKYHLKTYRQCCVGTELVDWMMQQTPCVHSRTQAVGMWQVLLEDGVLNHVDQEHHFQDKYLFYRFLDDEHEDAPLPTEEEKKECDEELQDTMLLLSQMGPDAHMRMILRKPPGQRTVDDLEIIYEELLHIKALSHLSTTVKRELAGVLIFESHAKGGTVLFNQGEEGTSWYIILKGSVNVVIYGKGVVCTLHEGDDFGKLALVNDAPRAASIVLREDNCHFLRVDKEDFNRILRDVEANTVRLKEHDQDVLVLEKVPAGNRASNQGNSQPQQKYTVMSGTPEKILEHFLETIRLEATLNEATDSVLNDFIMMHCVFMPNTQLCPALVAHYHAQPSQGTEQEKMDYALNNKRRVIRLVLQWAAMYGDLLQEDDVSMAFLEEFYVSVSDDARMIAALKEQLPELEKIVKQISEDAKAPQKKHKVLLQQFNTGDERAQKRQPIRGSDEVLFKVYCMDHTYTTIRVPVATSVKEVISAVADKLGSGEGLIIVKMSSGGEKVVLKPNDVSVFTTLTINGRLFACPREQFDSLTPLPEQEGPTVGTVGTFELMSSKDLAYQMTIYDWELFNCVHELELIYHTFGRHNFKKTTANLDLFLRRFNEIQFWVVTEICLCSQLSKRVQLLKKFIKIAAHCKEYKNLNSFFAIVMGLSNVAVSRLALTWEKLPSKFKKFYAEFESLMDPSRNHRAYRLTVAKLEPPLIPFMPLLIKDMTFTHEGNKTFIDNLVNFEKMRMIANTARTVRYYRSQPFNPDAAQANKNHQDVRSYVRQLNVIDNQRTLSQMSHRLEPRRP

[25] = target: Rap guanine nucleotide exchange factor 3 (Homo sapiens) (UniProt O95398); assay: Counterscreen qHTS for antagonist of cAMP-regulated guanine nucleotide exchange factor 3 (EPAC1) (AID 1645888);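 further: fluorescence loss as bound BODIPY-GDP is released from Rap1B; % of control where 0% means no effect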
Method in brief: (§4)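 Measured: fluorescence of BODIPY-GDP bound to Rap1B, which falls as exchange proceeds. Conditions include 50 uM competing GDP, 5 and 30 min reads, and a later cAMP challenge for antagonist detection.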

[26] = target: Rap guanine nucleotide exchange factor 3 (Homo sapiens) (UniProt O95398); assay: Counterscreen qHTS for agonist of cAMP-regulated guanine nucleotide exchange factor 3 (EPAC1) (AID 1645889); further: % of control where 0% means no effect; nearly all actives have a fitted effect of over 40% in size
Method in brief: as §4

[27] = qHTS Assay for Identifying Gametocytocidal Compounds (AID 743244);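 further: on the % scale 0 is the no-effect control and ±100 the full control effect; actives lower the fluorescent signal which means gametocytes are killed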; conditions: P. falciparum 3D7 stage III-V gametocytes, alamarBlue, 72 h; max response: stronger effect = lower value
Method in brief: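 Stage III–V gametocytes of P. falciparum 3D7 were seeded at 20,000 cells/well onto pre-dispensed compounds. After 72 h, 37 °C, 5% CO2, alamarBlue was added for another 24 h.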

[28] = target: Rap guanine nucleotide exchange factor 4 (Homo sapiens) (UniProt Q8WZA2); assay: Confirmatory qHTS for agonist of cAMP-regulated guanine nucleotide exchange factor 4 (EPAC2) (AID 1645884);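 further: nucleotide exchange releases bodipy-GDP from Rap1 and this lowers its fluorescence; on the % scale 0 is the no-effect control and ±100 the full control effect; nearly all actives have a fitted effect of over 65% in size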

CC1(C#N)CCN(c2c(C(=O)N3CCC(C(=O)C4CC4)CC3)cnc3c(F)cc(F)cc23)CC1
active: Potency [1] 16.9 µM | Potency [2] 9.52 µM

C=C(C)[C@H]1CC=C(C)CC1
inactive: Potency [1] | Potency [2] | outcome [3] | outcome [4] | outcome [5] | outcome [6] | outcome [7] | outcome [8] | outcome [9] | outcome [10] | outcome [11] | outcome [12] | outcome [13] | max response [14] -0.263% | outcome [15] | outcome [16] | outcome [17] | outcome [18]

CCOC(=O)c1ccc(Nc2nc3nonc3nc2Nc2cccc(C)c2C)cc1
active: Potency [1] 10.7 µM
inactive: Potency [2]

CN[C@@H](C)C(=O)N[C@H](C(=O)N1CCC[C@H]1c1nc(C(=O)c2ccc(F)cc2)cs1)C1CCCCC1
-0.73: Z-AUC ([21]; measured here: PEO4 Z-AUC)
inactive: Potency [1] | Potency [2] | Potency [19] | Potency [20] | Z-AUC [21] -0.196
-0.329: Z-AUC ([21]; measured here: PEO1 parental Z-AUC)

CC1(C)CC1C(=O)NC(=CCCCCSCC(N)C(=O)O)C(=O)O (stereo not given)
inactive: Potency [1] | Potency [2]

Cc1cccc(C)c1NC(=O)Cn1cc(C(=O)c2ccco2)c2ccccc21
active: Potency [1] 9.52 µM | Potency [2] 3.79 µM

Cc1cc(-c2nc(CN3CCC(C(=O)NCCCN4C[C@H](C)C[C@H](C)C4)CC3)co2)ccc1F
inactive: Potency [2] | Potency [19]
active: Potency [1] 0.952 µM

Cc1cccn2c(=O)cc(CSc3nnc(NC(=O)COc4ccccc4)s3)nc12
active: Potency [2] 6.74 µM | Potency [22] 67.5 µM
inactive: Potency [1] | Potency [23] | Potency [24] | Potency [25] | Potency [26]

CN(CCCCCCCCCCN(C)C(=O)Oc1cccc([N+](C)(C)C)c1)C(=O)Oc1cccc([N+](C)(C)C)c1
inactive: Potency [1] | Potency [2] | Potency [19] | Potency [20]

CC[C@H]1OC(=O)[C@H](C)[C@@H](O[C@H]2C[C@@](C)(OC)[C@@H](O)[C@H](C)O2)[C@H](C)[C@@H](O[C@@H]2O[C@H](C)C[C@H](N(C)C)[C@H]2O)[C@](C)(OC)C[C@@H](C)C(=O)[C@H](C)[C@@H](O)[C@]1(C)O
inactive: max response [27] -5.34% | Potency [1] | Potency [2] | Potency [19] | Potency [20]

Oc1c(C(c2ccccc2)N2CCN(c3cccc(Cl)c3)CC2)sc2nc(-c3ccco3)nn12 (stereo not given)
active: Potency [1] 13.5 µM | Potency [2] 5.35 µM | Potency [22] 47.8 µM
inactive: Potency [23] | Potency [28] | outcome [24] inactive [at 12.7 µM]

O=C(CCCCCn1c(=O)c2sccc2n(CC(=O)Nc2cccc(Cl)c2)c1=O)NCc1ccc2c(c1)OCO2
active: Potency [1] 0.0268 µM | Potency [2] 0.239 µM
